Our source for the Potency values is PubChem BioAssay (Tox21).

A number with no mark means an inactive call. Inconclusive results are not listed. Calls of active or inactive are those of the source. Unless noted, calls come from the whole dose curve.

A short description of assay [1]: Nuclear factor erythroid 2-related factor 2/antioxidant responsive element (Nrf2/ARE) small molecule agonists: luciferase reporter gene qHTS assay in human keratinocytes (AID 1919969). Note: nearly all actives have a fitted effect of over 35% in size. Note: potency is the fitted concentration of half-maximal effect.
The target in assay [2] is Gonadotropin-releasing hormone receptor (Homo sapiens) (UniProt P30968). The assay is described as follows: Human gonadotropin-releasing hormone receptor (GnRHR) small molecule agonists, calcium flux assay in GnRHR-HEK293 cells (AID 1920063). Note: nearly all actives have a fitted effect of over 35% in size. An outline of the steps:
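HEK293 cells stably expressing human GnRHR were plated 18 h at 37 °C, loaded with calcium dye 1 h at 37 °C, then given compound in agonist mode; fluorescence (Ex/Em 480/540) read kinetically for 3 min at 1 s intervals.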
(A change in cytosolic calcium serves as a functional read-out for many receptors and channels.)

For assay [3], the target named is KiSS-1 receptor (Homo sapiens) (UniProt Q969F8). Description: Human kisspeptin (KISS1R) small molecule agonists, calcium flux assay in KISS1R-HEK293 cells (AID 1920064; active = well fitted activation curve with a large enough effect in the repeat runs). In outline:
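HEK293 cells stably expressing human KISS1R were plated 18 h at 37 °C, loaded with calcium dye for 1 h at 37 °C, then given compound by pin tool. Fluorescence (Ex/Em 480/540) was read kinetically for 3 min.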

Assay [4] is described as follows: G protein-coupled receptor (GPCR) small molecule agonists, calcium flux assay: HEK293 wild type cell line counter screen (AID 1920065). In outline: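 Cells were plated and cultured 18 h at 37 C/5% CO2, then loaded with calcium dye for 1 h at 37 C. Compounds in DMSO were pin-transferred in agonist mode, and fluorescence (Ex/Em 480/540) was read kinetically for 3 min at 1 s intervals.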

A short description of assay [5]: p53 small molecule agonists, cell-based qHTS assay with human liver microsomes (AID 1963577). An outline of the steps: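 p53RE-bla cells, 4,000/well, compound added after 5 h, with human liver microsomes 0.5 mg/mL and NADPH 0.5 mg/mL final; 16 h at 37 C, then LiveBLAzer 2 h RT, fluorescence.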
(In general: Quantitative high-throughput screening tests each substance at several concentrations.)

Assay [6] is described as follows: p53 small molecule agonists, cell-based qHTS assay with rat liver microsomes (AID 1963578). In outline:
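p53RE-bla cells, 4,000/well, pre-incubated 5 h, then given compounds plus rat liver microsomes (0.5 mg/mL final) and NADPH (0.5 mg/mL final). Incubation 16 h at 37 C; beta-lactamase reporter read by LiveBLAzer fluorescence after 2 h at room temperature.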

The nature of assay [7]: p53 small molecule agonists, cell-based qHTS assay with human liver microsomes: qHTS cell viability counter screen (AID 1963579). Note: nearly all actives have a fitted effect of over 45% in size. An outline of the steps:
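p53RE-bla cells, 4,000/well, dosed 5 hours after plating, with human liver microsomes (0.5 mg/mL final) plus NADPH (0.5 mg/mL final), 16 hours at 37 C. Viability read as CellTiter-Glo luminescence after 30 min at room temperature.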

Assay [8] can be described thus: p53 small molecule agonists, cell-based qHTS assay with rat liver microsomes: qHTS cell viability counter screen (AID 1963580). Note: nearly all actives have a fitted effect of over 45% in size. An outline of the steps:
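Viability is assessed in parallel with the p53 reporter read: HCT-116 p53RE-bla cells receive compounds plus rat microsomes and NADPH (0.5 mg/mL final apiece), incubate 16 h at 37 C, and then CellTiter-Glo luminescence is recorded.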

Assay [9] can be described thus: p53 small molecule agonists, cell-based qHTS assay: qHTS cell viability counter screen (AID 1963581). Note: nearly all actives have a fitted effect of over 45% in size. Note: potency is the fitted concentration of half-maximal effect. An outline of the steps: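 p53RE-bla HCT-116 cells were exposed to compounds for 16 h at 37 C; after the beta-lactamase FRET read in the same wells, CellTiter-Glo was added and luminescence (intracellular ATP) read after 30 min at room temperature.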
In assay [10] the target is 5-hydroxytryptamine receptor 2A (Homo sapiens) (UniProt P28223). Description: 5-hydroxytryptamine receptor 2A (HTR2A) small molecule antagonists, cell-based qHTS assay (AID 1963586). Note: nearly all actives have a fitted effect of over 45% in size. Note: potency is the fitted concentration of half-maximal effect. In outline:
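Antagonist-mode intracellular calcium assay: DOI (4 nM) added after 5 min compound pre-incubation at room temperature to dye-loaded HTR2A-CHO cells. Fluorescence followed for 3 min, sampled every second.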

Assay [11] has the same target. Description: 5-hydroxytryptamine receptor 2A (HTR2A) small molecule agonists, cell-based qHTS assay (AID 1963587). Note: nearly all actives have a fitted effect of over 30% in size. In outline: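 CHO cells stably expressing human HTR2A, plated 18 h, loaded with calcium dye 1 h at 37 C. Agonist mode: compounds added and intracellular calcium fluorescence recorded kinetically for 2 min at 1 sec intervals.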
Assay [12] has as its target Muscarinic acetylcholine receptor M1 (Homo sapiens) (UniProt P11229). The assay is described as follows: Cholinergic receptor muscarinic 1 (CHRM1) small molecule antagonists, cell-based qHTS assay (AID 1963588). Note: nearly all actives have a fitted effect of over 40% in size. An outline of the steps: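 CHRM1-CHO calcium-flux assay, antagonist mode. Cells were seeded 18 h, dye-loaded 1 h at 37 C and given compound for 5 min at RT, then acetylcholine was added at 50nM. FDSS fluorescence was read 3 min; 15 concentrations, three runs.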

Assay [13] has as its target Beta-2 adrenergic receptor (Homo sapiens) (UniProt P07550). The assay is described as follows: Adrenergic beta2 receptor (ADRB2) small molecule antagonists, cell-based qHTS assay (AID 1963592). Note: series mostly up to about 92 µM; nearly all actives have a fitted effect of over 50% in size. An outline of the steps:
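Cells (CHO, stable ADRB2 overexpression) incubated 18-20hr at 37C; compounds added from DMSO; agonist mix (1nM isoproterenol, 100uM IBMX, 25uM Ro-20-1724) added; 0.5hr RT; d2-cAMP and anti-cAMP-cryptate added; 1hr RT; 665/615 nm read.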

Assay [14] has as its target D(2) dopamine receptor (Homo sapiens) (UniProt P14416). The assay is described as follows: Dopamine D2 receptor (DRD2) small molecule antagonists, cell-based qHTS assay (AID 1963595; active = well fitted inhibition curve with a large enough effect in the signal ratio in the repeat runs, with a control signal flat; the % refers to the signal ratio; note: potency is the fitted concentration of half-maximal effect). In outline: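 Antagonist mode in DRD2-HEK293 cells: after compound addition with 0.1 mM Ro20-1724, cells received quinpirole (12 nM) and NKH477 (200 nM) for 30 min at room temperature; HTRF cAMP read after 1 h detection.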

In assay [15] the target is Muscarinic acetylcholine receptor M1 (Homo sapiens) (UniProt P11229). Description: Cholinergic receptor muscarinic 1 (CHRM1) small molecule agonists, cell-based qHTS assay (AID 1963589). Note: nearly all actives have a fitted effect of over 35% in size. In outline:
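CHO cells stably expressing human CHRM1, seeded 18 h at 37 C/5% CO2, dye-loaded 1 h at 37 C, then given compound in agonist mode; intracellular calcium fluorescence read kinetically at 1 s intervals. Fifteen concentrations, three independent runs.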

The target of assay [16] is D(2) dopamine receptor (Homo sapiens) (UniProt P14416). Description: Dopamine D2 receptor (DRD2) small molecule agonists, cell-based qHTS assay (AID 1963594). Note: nearly all actives have a fitted effect of over 35% in size. An outline of the steps:
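HEK293 cells stably expressing human DRD2, pre-treated with PDE inhibitor Ro20-1724 (0.1 mM final) and compound 10 min at room temperature, then stimulated with NKH477 (200nM […]) for 30 min. cAMP read by HTRF (665/620 nm).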

The nature of assay [17]: cAMP Responsive Elements (CRE) small molecule antagonists, cell-based qHTS assay (AID 1963591; active = well fitted inhibition curve with a large enough effect in the signal ratio in the repeat runs, not every such curve was filed as active; the % refers to the signal ratio). An outline of the steps:
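CRE-bla HEK293T cells were plated 18 h at 37 °C/5% CO2, pinned with compound in DMSO, then stimulated with NKH477 at 0.25 uM final for 3 h. LiveBLAzer B/G FRET substrate was added and plates incubated 2 h at room temperature.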

Assay [18] can be described thus: p53 small molecule agonists, cell-based qHTS assay (AID 1963582; active = well fitted activation curve with a large enough effect in the signal ratio in the repeat runs, not every such curve was filed as active; the % refers to the signal ratio). An outline of the steps:
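p53RE-bla beta-lactamase reporter cells rested 5 h at 37 C/5% CO2, then received compounds in DMSO by pin transfer and were incubated 16 h at 37 C. LiveBLAzer B/G FRET substrate was loaded for 2 h at room temperature before fluorescence reading.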

D(2) dopamine receptor (Homo sapiens), sequence (P14416 whole entry, looked up): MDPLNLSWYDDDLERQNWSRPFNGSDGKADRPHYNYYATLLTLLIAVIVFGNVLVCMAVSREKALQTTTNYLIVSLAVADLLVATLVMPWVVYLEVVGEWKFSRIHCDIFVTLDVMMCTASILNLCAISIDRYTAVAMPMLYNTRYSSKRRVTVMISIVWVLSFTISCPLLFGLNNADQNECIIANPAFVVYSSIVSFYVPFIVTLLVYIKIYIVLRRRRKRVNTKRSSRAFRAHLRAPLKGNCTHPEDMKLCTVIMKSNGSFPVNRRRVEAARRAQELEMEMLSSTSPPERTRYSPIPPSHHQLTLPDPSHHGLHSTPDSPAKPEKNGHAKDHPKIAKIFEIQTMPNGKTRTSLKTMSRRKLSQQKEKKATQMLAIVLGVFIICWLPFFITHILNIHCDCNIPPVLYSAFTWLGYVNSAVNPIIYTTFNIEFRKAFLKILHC
KiSS-1 receptor (Homo sapiens), sequence (Q969F8 whole entry, looked up): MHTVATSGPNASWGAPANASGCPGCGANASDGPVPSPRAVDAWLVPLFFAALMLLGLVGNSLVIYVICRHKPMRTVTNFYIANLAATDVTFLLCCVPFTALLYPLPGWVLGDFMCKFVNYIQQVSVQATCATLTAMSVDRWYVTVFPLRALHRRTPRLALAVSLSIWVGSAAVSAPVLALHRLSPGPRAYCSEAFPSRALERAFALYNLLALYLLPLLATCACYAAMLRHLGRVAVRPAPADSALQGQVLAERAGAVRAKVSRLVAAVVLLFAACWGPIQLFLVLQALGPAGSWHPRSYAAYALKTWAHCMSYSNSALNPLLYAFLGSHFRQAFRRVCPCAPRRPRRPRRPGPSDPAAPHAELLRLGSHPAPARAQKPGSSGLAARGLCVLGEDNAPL
5-hydroxytryptamine receptor 2A (Homo sapiens), sequence (P28223 whole entry, looked up): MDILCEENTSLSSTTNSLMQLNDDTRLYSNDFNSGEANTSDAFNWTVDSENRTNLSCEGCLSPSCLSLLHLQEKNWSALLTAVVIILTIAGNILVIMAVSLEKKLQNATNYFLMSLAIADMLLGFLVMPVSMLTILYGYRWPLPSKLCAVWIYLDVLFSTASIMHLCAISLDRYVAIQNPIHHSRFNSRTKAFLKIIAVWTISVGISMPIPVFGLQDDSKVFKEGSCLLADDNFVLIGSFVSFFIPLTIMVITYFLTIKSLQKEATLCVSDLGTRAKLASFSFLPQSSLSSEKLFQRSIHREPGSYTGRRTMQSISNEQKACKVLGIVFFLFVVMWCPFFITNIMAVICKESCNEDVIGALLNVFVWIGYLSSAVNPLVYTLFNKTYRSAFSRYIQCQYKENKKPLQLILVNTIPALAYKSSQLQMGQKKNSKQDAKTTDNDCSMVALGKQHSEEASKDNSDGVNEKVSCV
Gonadotropin-releasing hormone receptor (Homo sapiens), sequence (P30968 whole entry, looked up): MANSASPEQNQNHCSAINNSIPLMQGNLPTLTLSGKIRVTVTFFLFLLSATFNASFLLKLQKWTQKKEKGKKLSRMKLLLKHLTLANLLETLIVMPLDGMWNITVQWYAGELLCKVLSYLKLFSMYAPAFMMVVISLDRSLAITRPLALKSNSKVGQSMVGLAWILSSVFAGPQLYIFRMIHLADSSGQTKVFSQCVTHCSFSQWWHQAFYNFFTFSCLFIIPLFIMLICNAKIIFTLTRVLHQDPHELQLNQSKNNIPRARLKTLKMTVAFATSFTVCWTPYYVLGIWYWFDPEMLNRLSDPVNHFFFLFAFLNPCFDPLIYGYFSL
Beta-2 adrenergic receptor (Homo sapiens), sequence (P07550 whole entry, looked up): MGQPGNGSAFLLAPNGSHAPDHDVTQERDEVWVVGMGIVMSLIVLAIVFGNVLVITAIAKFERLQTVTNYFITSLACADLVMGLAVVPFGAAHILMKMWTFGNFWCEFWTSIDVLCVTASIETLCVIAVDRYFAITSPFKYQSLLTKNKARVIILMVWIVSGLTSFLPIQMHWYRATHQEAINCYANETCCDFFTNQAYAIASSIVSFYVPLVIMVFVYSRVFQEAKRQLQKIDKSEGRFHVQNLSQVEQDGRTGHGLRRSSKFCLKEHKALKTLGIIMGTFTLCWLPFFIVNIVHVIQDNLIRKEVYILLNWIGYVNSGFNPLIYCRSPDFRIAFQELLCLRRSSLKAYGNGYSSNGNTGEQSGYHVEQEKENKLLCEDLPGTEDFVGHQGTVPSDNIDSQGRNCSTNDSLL
Muscarinic acetylcholine receptor M1 (Homo sapiens), sequence (P11229 whole entry, looked up): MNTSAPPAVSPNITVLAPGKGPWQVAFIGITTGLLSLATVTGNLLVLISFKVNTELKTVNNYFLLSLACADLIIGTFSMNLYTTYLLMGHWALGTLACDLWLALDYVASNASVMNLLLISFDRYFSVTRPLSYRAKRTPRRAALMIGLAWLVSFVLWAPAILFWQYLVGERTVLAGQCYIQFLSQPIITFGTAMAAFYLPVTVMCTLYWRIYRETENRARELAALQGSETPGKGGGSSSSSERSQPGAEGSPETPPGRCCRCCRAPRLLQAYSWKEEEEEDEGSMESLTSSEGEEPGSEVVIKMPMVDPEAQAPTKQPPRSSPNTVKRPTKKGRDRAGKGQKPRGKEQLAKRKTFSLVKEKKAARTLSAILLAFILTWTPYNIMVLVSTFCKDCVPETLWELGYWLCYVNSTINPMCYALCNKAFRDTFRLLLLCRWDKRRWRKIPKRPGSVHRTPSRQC

For `Oc1c(Cl)cc(Cl)c2cccnc12`, in [1], the Potency was 0.188 µM (active). The Potency result in assay [2], in [3], in [4], in assay [5], in assay [6] and in assay [7] was “inactive” throughout. Besides, the Potency entry in assay [8], in [9], in [10], in assay [11], in assay [12] and in [13] was “inactive” throughout. The Potency entry in assay [14] is “inactive”.

Take `CCCCc1oc2ccc(NS(C)(=O)=O)cc2c1C(=O)c1ccc(OCCCN(CCCC)CCCC)cc1`: the Potency result in assay [1], in [2], in assay [3], in assay [4], in [5] and in [6] was “inactive” in each case. The Potency entry in assay [7], in [8], in [10], in assay [12], in [15] and in [16] was “inactive” throughout.

Take `CC(C)C(OC(=O)c1ccccc1)C(C)(C)COC(=O)c1ccccc1` (configuration not stated): the Potency in assay [1] is 30.6 µM (active). Further, the Potency result in [2], in assay [3], in assay [4], in assay [5], in [6] and in assay [7] was “inactive” each time. Also, the Potency entry in assay [8], in assay [10], in assay [11], in assay [12], in assay [15] and in [17] was “inactive” in each case. For the same compound, the Potency entry in assay [13], in [16] and in assay [14] was “inactive” each time.

On to `COc1cc2ncnc(Nc3ccc(F)c(Cl)c3)c2cc1OCCCN1CCOCC1`, for which the Potency entry in assay [1], in assay [2], in assay [3], in [4], in assay [5] and in [6] was “inactive” in each case. Also, the Potency entry in [7], in assay [8], in assay [10], in assay [11], in [12] and in assay [15] was “inactive” in each case. The Potency entry in assay [13] and in assay [16] was “inactive” each time. In addition, in assay [14], the Potency is 29.8 µM (active).

As to `COc1cc(C=C2CCC/C(=C\c3ccc(O)c(OC)c3)C2=O)ccc1O`, the Potency in [1] was 6.68 µM (active); in assay [9], 14.1 µM (active); in assay [10], 18.3 µM (active). The Potency result in assay [2], in [3], in assay [4], in assay [5], in [6] and in assay [7] was “inactive” in each case. Further, the Potency result in assay [18], in assay [12], in assay [15], in assay [13], in assay [16] and in assay [14] was “inactive” in each case.

As to `O=C1c2ccccc2C(=O)c2c(O)c(O)cc(O)c21`, the Potency result in assay [1], in assay [2], in [3], in assay [4], in assay [5] and in assay [6] was “inactive” each time. Besides, the Potency result in [7], in assay [8], in assay [9], in assay [10], in assay [11] and in assay [12] was “inactive” each time. The Potency result in assay [15], in assay [13] and in assay [14] was “inactive” each time.

For `CO[C@H]1C=CO[C@@]2(C)Oc3c(C)c(O)c4c(O)c(c5c(c4c3C2=O)=NC2(CCN(CC(C)C)CC2)N=5)NC(=O)/C(C)=C\C=C/[C@H](C)[C@H](O)[C@@H](C)[C@@H](O)[C@@H](C)[C@H](OC(C)=O)[C@@H]1C`, the Potency result in assay [1], in assay [2], in [3], in assay [4], in [5] and in assay [6] was “inactive” throughout. The Potency result in assay [7], in assay [8], in [9] and in assay [13] was “inactive” each time.
